Rows were chosen to be rich in hits. Some 27% of all compounds tested hit in one or more screens of this group.
CYP2C19 act = increases human CYP2C19 enzyme activity; activation factor at 5 µM; recombinant CYP2C19, luciferin-H EGE luminescence; hits give high values; 0 = fully inhibited enzyme, 1 = untreated enzyme; 96,000 tested, under 10 active; P33261;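 active means activation factor of at least 2 at 5 µM in the primary screen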
Target sequence (P33261 whole entry, looked up): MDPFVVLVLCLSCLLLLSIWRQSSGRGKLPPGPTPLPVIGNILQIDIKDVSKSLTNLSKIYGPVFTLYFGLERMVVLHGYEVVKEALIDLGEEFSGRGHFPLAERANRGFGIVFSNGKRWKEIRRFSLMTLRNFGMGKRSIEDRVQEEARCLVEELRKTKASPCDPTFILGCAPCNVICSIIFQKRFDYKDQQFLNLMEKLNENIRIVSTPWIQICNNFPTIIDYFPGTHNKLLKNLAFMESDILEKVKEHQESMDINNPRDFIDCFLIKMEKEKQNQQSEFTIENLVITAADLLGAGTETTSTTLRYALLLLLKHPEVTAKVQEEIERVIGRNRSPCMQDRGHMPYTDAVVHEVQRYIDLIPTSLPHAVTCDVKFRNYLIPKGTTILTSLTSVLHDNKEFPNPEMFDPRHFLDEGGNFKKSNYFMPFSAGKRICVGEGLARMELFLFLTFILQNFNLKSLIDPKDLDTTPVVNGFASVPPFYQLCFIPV
CYP2C19 inh = inhibitors of human CYP2C19; P33261; CYP2C19 Supersomes, luciferin-H EGE luminescence, 30 min; inhibition, % at 5 µM; 21% of 96,000 active;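 active means CYP2C19 inhibition above a set limit at 5 µM in the primary screen, cut at about 50% in these data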
CYP2C9 inh = inhibitors of human CYP2C9. CYP2C9 Supersomes, luciferin-H conversion, luminescence. inhibition, % at 5 µM. 20% of 96,000 active;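 active means blocking of liver enzyme CYP2C9 beyond about 50% at 5 µM, limit read from the data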
CYP2C9 act = activators of human CYP2C9; AID 1024; P11712; recombinant CYP2C9, luciferin-H conversion, luminescence; hits give high values; factor 1 = untreated enzyme, 0 = blocked; 1.4% of 96,000 active; activation factor at 5 µM;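 active means activation factor of 2 or more for CYP2C9 at a 5 µM dose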
Cav3 T inh = blocks human Cav3.2 T-type calcium channel | O95180 | 4% of 100,000 active | B-score at 10 µM | AID 449739 | Cav3.2-expressing cells, Fluo-4 calcium fluorescence FDSS; hits give low values;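 active means single-dose well whose peak fluorescence ratio is a statistical outlier from its plate by either plate-standardised score or position-corrected B-score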
Numbers stand for hits.

Screening O=c1c(C=Nc2ccc(Oc3ccccc3)cc2)c[nH]n1-c1cccc(Cl)n1 returned CYP2C19 act inactive, CYP2C19 inh inactive, CYP2C9 inh inactive, CYP2C9 act inactive and Cav3 T inh inactive.
COc1ccc(CCNC(=O)C2CC(c3ccccc3[N+](=O)[O-])=NO2)cc1 (configuration not stated) was read as CYP2C19 act inactive, CYP2C19 inh inactive, CYP2C9 inh inactive, CYP2C9 act inactive and Cav3 T inh inactive.
`O=C(CSc1nc2ccccc2c(=O)n1NC(=O)c1ccccc1)c1ccc(Cl)cc1` gave CYP2C19 act inactive, CYP2C19 inh inactive, CYP2C9 inh 78, CYP2C9 act inactive and Cav3 T inh inactive.
Oc1ccc(C=Nc2cccc3ncccc23)c(O)c1 was read as CYP2C19 act inactive, CYP2C19 inh inactive, CYP2C9 inh inactive, CYP2C9 act inactive and Cav3 T inh inactive.
CCOC(=O)c1cnn(-c2ncnc3sc(C)c(C)c23)c1N was read as CYP2C19 act inactive, CYP2C19 inh inactive, CYP2C9 inh inactive, CYP2C9 act inactive and Cav3 T inh inactive.
For Cc1ccc(OCCn2c(=O)sc3ccccc32)cc1 the results were Cav3 T inh inactive.
For COC(C/C=C/C(=O)[C@H](C)OCc1ccccc1)OC the results were Cav3 T inh inactive.
For COCCn1c(SCC(=O)N2CCCc3ccccc32)nc2ccccc2c1=O the results were CYP2C19 act inactive, CYP2C19 inh 96.4, CYP2C9 inh 96.4, CYP2C9 act inactive and Cav3 T inh inactive.
For COCCn1c(SCC(=O)OC(C)C)nnc1-c1ccccc1 the results were CYP2C19 act inactive, CYP2C19 inh inactive, CYP2C9 inh inactive, CYP2C9 act inactive and Cav3 T inh inactive.
Cc1cc2n(n1)C(c1ccc(N(C)C)cc1)Nc1ccccc1-2 (configuration not stated) was read as CYP2C19 act inactive, CYP2C19 inh inactive, CYP2C9 inh inactive, CYP2C9 act inactive and Cav3 T inh -7.2.
Screening CCOC(=O)c1ccc(NC(=O)NC2CCN(CC(=O)NCc3ccc4c(c3)OCO4)CC2)cc1 returned CYP2C19 act inactive, CYP2C19 inh inactive, CYP2C9 inh inactive, CYP2C9 act inactive and Cav3 T inh inactive.
For O=C(NCc1cccs1)C1CCCN(S(=O)(=O)c2cccc3cccnc23)C1 (configuration not stated) the results were CYP2C19 act inactive, CYP2C19 inh inactive, CYP2C9 inh inactive, CYP2C9 act 4.2 and Cav3 T inh inactive.
`O=C(Nc1cccc(F)c1)C1CCN(C(=O)c2ccc(Br)cc2)CC1` gave CYP2C19 act inactive, CYP2C19 inh 90, CYP2C9 inh 93, CYP2C9 act inactive and Cav3 T inh -4.3.
For CCN1C(=O)c2cccc3c(NC(=O)c4ccccc4)ccc1c23 the results were Cav3 T inh inactive.
Screening CC12C(=O)N(Cc3ccccc3)C(=O)C1C1C=CC2C1 (configuration not stated) returned CYP2C19 act inactive, CYP2C19 inh 89, CYP2C9 inh inactive, CYP2C9 act inactive and Cav3 T inh inactive.
For O=C(CSc1nnc(CN2CCCCCC2=O)n1-c1ccccn1)NCC(F)(F)F the results were CYP2C19 act inactive, CYP2C19 inh inactive, CYP2C9 inh inactive, CYP2C9 act inactive and Cav3 T inh inactive.
For CC(=O)Oc1cc2c(cc1Cl)C1(CC(c3ccccc3Cl)O2)CC(C)(C)NC(=S)N1 (configuration not stated) the results were CYP2C19 act inactive, CYP2C19 inh inactive, CYP2C9 inh inactive, CYP2C9 act inactive and Cav3 T inh inactive.
COC(=O)c1cc(C(=O)Nc2cc(C)ccn2)cc([N+](=O)[O-])c1 was read as CYP2C19 act inactive, CYP2C19 inh inactive, CYP2C9 inh inactive, CYP2C9 act inactive and Cav3 T inh inactive.
`Cc1cc(OCC(=O)Nc2ccncc2)c(C)cc1Br` gave CYP2C19 act inactive, CYP2C19 inh 100, CYP2C9 inh 100, CYP2C9 act inactive and Cav3 T inh inactive.
Screening CCOC(=O)CC(N)c1ccc2c(c1)OCO2 (configuration not stated) returned CYP2C19 act inactive, CYP2C19 inh 52.3, CYP2C9 inh inactive, CYP2C9 act inactive and Cav3 T inh inactive.
`C=CCc1cc(C)ccc1OCCn1ccnc1` gave CYP2C19 act inactive, CYP2C19 inh 96, CYP2C9 inh 95, CYP2C9 act inactive and Cav3 T inh inactive.
For C=CCn1c(SCC(=O)Nc2ccc(C(=O)OCC)cc2)nnc1-c1cccs1 the results were CYP2C19 act inactive, CYP2C19 inh inactive, CYP2C9 inh inactive, CYP2C9 act inactive and Cav3 T inh inactive.
Screening COc1ccc(Cn2c(C)c(C)c(C#N)c2NC(=O)Nc2cccc(Cl)c2)cc1 returned CYP2C19 act inactive, CYP2C19 inh inactive, CYP2C9 inh inactive, CYP2C9 act inactive and Cav3 T inh inactive.
For C=CCC(C(=O)OC)(C(=O)OC)c1ccc([N+](=O)[O-])cn1 the results were CYP2C19 act inactive, CYP2C19 inh inactive, CYP2C9 inh inactive and CYP2C9 act inactive.
C=CCNC(=O)c1ccccc1NS(=O)(=O)c1ccccc1 was read as CYP2C19 act inactive, CYP2C19 inh 68, CYP2C9 inh inactive, CYP2C9 act 2.3 and Cav3 T inh inactive.
For CCCCCCCCCNC(=O)[C@H](NC(=O)COc1ccccc1)[C@@H]1NC(C(=O)OC)C(C)(C)S1 (some centres not stated) the results were Cav3 T inh inactive.
Screening NC(=O)c1cc2ccc(O)cc2oc1=NCc1ccccc1 returned Cav3 T inh -7.65.
COC(=O)CN1C(=O)C(O)(CC(=O)c2ccc(C)o2)c2ccccc21 (configuration not stated) was read as CYP2C19 act inactive, CYP2C19 inh inactive, CYP2C9 inh inactive, CYP2C9 act inactive and Cav3 T inh inactive.
Screening CC(=O)Nc1ccc(S(=O)(=O)N2CCN(CC(O)COc3ccc4ccccc4c3)CC2)cc1 (configuration not stated) returned CYP2C19 act inactive, CYP2C19 inh 87, CYP2C9 inh 87, CYP2C9 act inactive and Cav3 T inh inactive.
`CSc1nsc(SC)c1NC(=O)OCc1ccccc1` gave CYP2C19 act inactive, CYP2C19 inh 89, CYP2C9 inh inactive, CYP2C9 act inactive and Cav3 T inh inactive.
Screening Cc1ccc(S(=O)(=O)N(C)c2ccc(C(=O)N3CCN(Cc4ccc5c(c4)OCO5)CC3)cc2)cc1 returned CYP2C19 act inactive, CYP2C19 inh 55.4, CYP2C9 inh 53.5, CYP2C9 act inactive and Cav3 T inh inactive.
Cc1c(NC(=O)CCC(=O)N2CCCCC2)c(=O)n(-c2ccccc2)n1C was read as CYP2C19 act inactive, CYP2C19 inh inactive, CYP2C9 inh inactive and CYP2C9 act inactive.
`CC1CCC(NC(=O)C2CCN(C(=O)NC3CCCCC3)CC2)CC1` (configuration not stated) gave CYP2C19 act inactive, CYP2C19 inh inactive, CYP2C9 inh inactive, CYP2C9 act inactive and Cav3 T inh inactive.
`CCN(CC)c1ccc2cc(C=O)c(=O)oc2c1` gave CYP2C19 act inactive, CYP2C19 inh inactive, CYP2C9 inh inactive, CYP2C9 act inactive and Cav3 T inh -9.02.
`Cc1ccc(C)c(N2CCN(C(=O)CCS(=O)(=O)c3cccc4nonc34)CC2)c1` gave CYP2C19 act inactive, CYP2C19 inh 62, CYP2C9 inh 73, CYP2C9 act inactive and Cav3 T inh inactive.
`COc1ccccc1N1CCN(C(=O)CCNS(=O)(=O)c2ccc(Br)s2)CC1` gave CYP2C19 act inactive, CYP2C19 inh inactive, CYP2C9 inh 80, CYP2C9 act inactive and Cav3 T inh -4.7.
For N#C/C(=C/c1ccc(N2CCOCC2)c([N+](=O)[O-])c1)C(N)=O the results were CYP2C19 act inactive, CYP2C19 inh inactive, CYP2C9 inh inactive, CYP2C9 act inactive and Cav3 T inh inactive.
Screening O=C(CN1C(=O)CSC1=O)c1ccccc1 returned CYP2C19 act inactive, CYP2C19 inh inactive, CYP2C9 inh inactive, CYP2C9 act inactive and Cav3 T inh inactive.

High-throughput results (PubChem)
